Data on eight compounds can be found in PubChem BioAssay (NCI).

This is part of a sample that, as a whole, favours compounds with a hit. Of some 83,000 tested, about 20% had one in any assay.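 Plates (96-well) were seeded with cells, treated with compound at one concentration, and incubated for 48 hours before percent growth was determined.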 Values without a mark were called inactive. Activity calls are given as the source filed them. Rule for the calls: active = growth percent below 10; inactive = the rest.

Some test systems named below: K-562 leukemia; MALME-3M melanoma; MDA-MB-231 breast; RXF 393 renal; SF-295 CNS; SF-539 CNS; UACC-257 melanoma; M14 melanoma; HCT-15 colon; HT29 colon; SNB-75 CNS; PC-3 prostate; SK-MEL-5 melanoma; UACC-62 melanoma; LOX IMVI melanoma; SK-MEL-28 melanoma; SK-MEL-2 melanoma; SF-268 CNS; SNB-19 CNS; U251 CNS.
What all share (assay): NCI-60 one-dose screen, 48 h (100 = growth as untreated, 0 = no growth, -100 = all killed)
What all share (details): 10 µM

As to `CCN(CC)CCNc1ccc(CO)c2oc3cc(Cl)ccc3c(=O)c12`, the growth with K-562 leukemia was 81.8%; in the assay on MALME-3M melanoma, 112%; in the assay on MDA-MB-231 breast, 83.7%; with RXF 393 renal, 73.3%; in the assay on SF-295 CNS, 97.9%; with SF-539 CNS, 88.8%. Also, the growth is -0.905% (active) with UACC-257 melanoma; 60.3% in the assay with M14 melanoma; 81% in the assay with HCT-15 colon; 52.8% in the assay on HT29 colon; 69.7% in the assay with SNB-75 CNS; 77.4% with PC-3 prostate. The growth was 53.9% in the assay with SK-MEL-5 melanoma; 73.1% with UACC-62 melanoma; 70.5% in the assay on LOX IMVI melanoma; 97.8% in the assay with SK-MEL-28 melanoma; 128% with SK-MEL-2 melanoma.
On to `CC12O[C@H](C[C@@H](O)[C@H]1O)n1c3ccccc3c3c4c(c5c6ccccc6n2c5c31)C(=O)N(CCCN)C4=O`, for which the growth in the assay on K-562 leukemia is 15.5%; in the assay with MALME-3M melanoma, 33.4%; with MDA-MB-231 breast, 41.1%; in the assay on RXF 393 renal, 26.4%; in the assay on SF-268 CNS it was 36.5%; with SF-295 CNS, 51%. Besides, the growth in the assay with SF-539 CNS was 39.1%; in the assay on M14 melanoma, 37.1%; in the assay with HCT-15 colon, 96.4%; with HT29 colon, 11.3%; in the assay with SNB-75 CNS, 49.8%; in the assay on SNB-19 CNS, 26.9%. Moreover, the growth in the assay with U251 CNS was 14.8%; in the assay with PC-3 prostate it was 34%; in the assay on SK-MEL-5 melanoma, 40.6%; in the assay with UACC-62 melanoma, 47.8%; in the assay on LOX IMVI melanoma, 1.96% (active); in the assay with SK-MEL-28 melanoma, 92.1%. In the assay on SK-MEL-2 melanoma, the growth was 50.3%.
In the case of `CC12O[C@H](C[C@@H](OC(=O)c3ccccc3)[C@H]1O)n1c3ccccc3c3c4c(c5c6ccccc6n2c5c31)C(=O)NC4=O`, the growth in the assay with K-562 leukemia is 71%; in the assay with MALME-3M melanoma, 46.4%; in the assay with MDA-MB-231 breast, 53.3%; with RXF 393 renal, 15.6%; in the assay with SF-268 CNS it was 61.4%; with SF-295 CNS, 45.8%. In addition, the growth is 86.6% in the assay on SF-539 CNS; 44.4% in the assay on M14 melanoma; 77.7% in the assay on HCT-15 colon; 78.5% in the assay with HT29 colon; 45.7% in the assay with SNB-75 CNS; 101% with SNB-19 CNS. The growth was 77.1% in the assay with U251 CNS; 42.5% in the assay on PC-3 prostate; 48.6% with SK-MEL-5 melanoma; 55% in the assay with UACC-62 melanoma; 72.7% in the assay with LOX IMVI melanoma; 90.4% with SK-MEL-28 melanoma. For the same compound, the growth in the assay on SK-MEL-2 melanoma was 54.2%.
`Clc1ccc2c(NCCCNc3nccc(Nc4ccc(Br)cc4)n3)ccnc2c1`: the growth in the assay on K-562 leukemia was -68.8% (active); in the assay with MALME-3M melanoma it was -83.8% (active); with MDA-MB-231 breast, -90% (active); with RXF 393 renal it was -92.7% (active); with SF-268 CNS, -84.3% (active); in the assay with SF-295 CNS, -84.9% (active). Besides, the growth is -93.1% (active) in the assay with SF-539 CNS; -83.6% (active) in the assay with M14 melanoma; -65.8% (active) in the assay with HCT-15 colon; -80.3% (active) with HT29 colon; -93.9% (active) in the assay with SNB-75 CNS; -8.34% (active) in the assay with SNB-19 CNS. The growth with U251 CNS was -98.3% (active); with PC-3 prostate, -33.4% (active); with SK-MEL-5 melanoma, -100% (active); in the assay with UACC-62 melanoma, -87.9% (active); in the assay on LOX IMVI melanoma it was -85.8% (active); in the assay with SK-MEL-2 melanoma, -96.7% (active).
For `CN(C)CCNC(=O)c1cccn2c(=O)c3cc4ccccc4cc3nc12`, the growth in the assay with K-562 leukemia is 4.58% (active); in the assay on MALME-3M melanoma, -45.2% (active); with MDA-MB-231 breast, 22%; in the assay with RXF 393 renal, -89.5% (active); in the assay with SF-268 CNS, -14.9% (active); with SF-295 CNS, -19.7% (active). The growth is 1.59% (active) with SF-539 CNS; -63.7% (active) in the assay with M14 melanoma; 12.7% with HCT-15 colon; -60.7% (active) in the assay with HT29 colon; -72.7% (active) in the assay on SNB-75 CNS; 17.6% with SNB-19 CNS. Besides, the growth is -11.1% (active) in the assay with U251 CNS; -16.6% (active) in the assay on PC-3 prostate; -20.3% (active) with SK-MEL-5 melanoma; -56% (active) in the assay with UACC-62 melanoma; 1.07% (active) with LOX IMVI melanoma; -25.8% (active) in the assay with SK-MEL-28 melanoma. The growth in the assay with SK-MEL-2 melanoma was -65.9% (active).
On to `CCCCN(CCCC)c1cc(C(=O)CCCCCN)c2ccccc2n1`, for which the growth is -67.9% (active) in the assay with K-562 leukemia; -74.4% (active) with MALME-3M melanoma; 78.3% in the assay with MDA-MB-231 breast; 82.5% with RXF 393 renal; -58% (active) in the assay on SF-268 CNS; -62.3% (active) in the assay with SF-295 CNS. For the same compound, the growth was 83.6% in the assay with SF-539 CNS; 14.4% with M14 melanoma; 60.1% in the assay with HCT-15 colon; -38% (active) in the assay on HT29 colon; 105% with SNB-75 CNS; 105% in the assay on SNB-19 CNS. Also, the growth in the assay with U251 CNS was -77.9% (active); in the assay on PC-3 prostate, -93.2% (active); in the assay with SK-MEL-5 melanoma it was 98.3%; in the assay on UACC-62 melanoma, 105%; in the assay on LOX IMVI melanoma, -18% (active); in the assay on SK-MEL-28 melanoma it was 118%. Further, the growth in the assay on SK-MEL-2 melanoma was 87.9%.
In the case of `O=C(Nc1nc2ccc(F)cc2s1)c1cc(-c2ccc(F)cc2)n2nc(-c3ccccc3)cc2n1`, the growth in the assay with K-562 leukemia was 99.9%; with MALME-3M melanoma it was -1.39% (active); in the assay on MDA-MB-231 breast, 83.5%; in the assay on RXF 393 renal it was 104%; in the assay on SF-295 CNS, 94.8%; with SF-539 CNS, 93.6%. The growth was 59.2% in the assay on UACC-257 melanoma; 81% in the assay on M14 melanoma; 90.8% in the assay on HCT-15 colon; 92.7% with HT29 colon; 70.7% in the assay with SNB-75 CNS; 88% in the assay with SNB-19 CNS. Moreover, the growth was 102% in the assay with U251 CNS; 84.2% in the assay with PC-3 prostate; 68.3% in the assay with SK-MEL-5 melanoma; 66.3% with UACC-62 melanoma; 85.9% with LOX IMVI melanoma; 58.1% in the assay with SK-MEL-28 melanoma. In the assay with SK-MEL-2 melanoma, the growth was 111%.
Turning to `Oc1[nH]c2cc(Cl)ccc2c1/C=c1/ccc2c(c1)N=C(c1cc(F)cc(F)c1)N=2`, the growth in the assay on K-562 leukemia was 10.3%; in the assay on MALME-3M melanoma, 51.4%; in the assay with MDA-MB-231 breast, 66.7%; in the assay on RXF 393 renal it was 1.45% (active); in the assay with SF-295 CNS, 13.5%; with SF-539 CNS, 3.76% (active). Further, the growth in the assay with UACC-257 melanoma is 55.6%; with M14 melanoma, -9.94% (active); in the assay on HCT-15 colon it was 37.3%; in the assay with HT29 colon, 3.28% (active); in the assay on SNB-75 CNS, -21.5% (active); with SNB-19 CNS it was 64.5%. Also, the growth in the assay with U251 CNS was 20.7%; with PC-3 prostate, 13%; in the assay with SK-MEL-5 melanoma, 15.5%; in the assay with LOX IMVI melanoma it was 37.7%; with SK-MEL-28 melanoma, 40.1%; in the assay on SK-MEL-2 melanoma it was 20.4%.
